Reference: the supplement of paper PMC10338343
± gives the standard deviation. Over roughly 6,200 sequences, “pre-steady-state target cleavage rate” has its median near 0.29; the highest 2% begin near 2. This is one part of a sample in which the highest values are shown more often than they occur.

The sequences below were run on MIWI (PIWIL1) piRISC loaded with piRNA #1 (30 nt) (assay: pre-steady-state target cleavage rate (min^-1); MIWI and MILI are mouse PIWI proteins and EfPiwi is from a freshwater sponge; tags in brackets are library labels; higher = faster piRNA-guided slicing of the target). Conditions: guide: piRNA #1 5'p-UGAGGUAGUAGGUUGUAUAGUAUCCAGAGG; auxiliary factor: 500 nM mouse GTSF1.
Procedure: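 Cleave-'n-Seq: a library of target RNAs (target site embedded in constant flanks, ACAGCATTCCGCGTTAGTGATATCCG... 5' flank; DNA-blocked outside the site) at 0.1 nM was incubated with 1 nM active mouse MILI or MIWI piRISC (synthetic 5'-monophosphorylated piRNA guide) with or without 500 nM mouse GTSF1 at 33 °C for 1 min to 16 h. Uncleaved targets were sequenced and normalised to non-target controls, and the pooled three trials were fitted to a burst-and-steady-state model to give the pre-steady-state cleavage rate (min^-1; k3 is constrained to at most 1e-4). Sequence is the target site only; target names encode pairing extent (gX:gY) and contiguous / 1-mismatch / 2-mismatch / bulge geometry. Fits with R² ≤ 0 are excluded.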

Sequence	pre-steady-state target cleavage rate
GGUCUGGAUACUAUACUACCUACAACCUCA	0.456 ± 0.054
GGAGAGGAUACUAUACAUCCUACUUCCUCA	0.0568 ± 0.0099
GGUGUGCAUACUAUACAACCUACUACCUCA	1.73 ± 0.1
GCUCUCGAUACUUUACAACCUACUACCUCA	1.69 ± 0.11
GCUGUGGUUACUAUACAACCUACUACCUCA	2 ± 0.13
GGACUGGAUACUAUACAACCUAGAACCUCA	0.0154 ± 0.004
GGUCUGAAUACUAUACAACCUACUACCUCA	1.8 ± 0.097
GCUCUGGAUACUAUACAACCUACUACCUA	1.37 ± 0.1
GGACUGGCAUACUAUACAACCUACUACCUCA	1.68 ± 0.12
GGAGACCAUACUAUACAACCUACUACCUACA	1.77 ± 0.18
GCUCUGCAUACUUUACAACCUACUACCUCA	1.68 ± 0.11
GGACUGCGAUACUAUACAACCUACUACCUCA	1.79 ± 0.13
CCUACUGGAUACUAUACAACCUACUACCUCA	2.04 ± 0.11
GGUGCUGGAUACUAUACAACCUACUACCUCA	1.85 ± 0.11
CCUCUGGAUACUAUACAACCCUACUACCUCA	0.00658 ± 0.0036
GGAGUGGAUACUAUACCAACCUACUACCUCA	0.0192 ± 0.0054
GGAGACCUAUGAUAUGUACCUACUAACUCA	< 0.0001
GCUCUGGAUACUAUCAACCUACUACCUCA	1.78 ± 0.12
GGAGACCAUUCUUUACAACCUACUACCUCA	0.387 ± 0.059
GGAGUGGUUACAAUACAACCUACUACCUCA	1.2 ± 0.079
GGUCUGGAUUCUAAACAACCUACUACCUCA	1.23 ± 0.071
GCUCUGGCUACUAUACAACCUACUACCUCA	1.93 ± 0.099
CCUCUCGAUACUAUACAACCUACUACCUCA	2.01 ± 0.12
CCUCUGGAUACUAUCCAACCUACUACCUCA	2.1 ± 0.14

Sequence	pre-steady-state target cleavage rate
CCUCUGGAUACUAUACUACCUACUACCACA	1.68 ± 0.12
GCUCUGGUUACUUUACAACCUACUACCUCA	1.7 ± 0.089
GGAGACCAUACUAAUACAACCUACUACCUCA	0.978 ± 0.08
GGAGAGGAUACUAUAGAACCUACUUCCUCA	0.00722 ± 0.0046
GCUCUGGAUACUAUACAACCUACUACCUCA [g2:g29:cont:t1A]	1.89 ± 0.1
GGAGACCAUACUUUACAACCUACUACCUCA	1.3 ± 0.087
CCUCUGGAUACUAUACAACCUACUACCUCCA	2.27 ± 0.14
CCUCUGGAUAGUAUACAACGUACUACCUCA	0.0367 ± 0.011
GCUGUGGAUACUAUACAACCUACUACCUGA	0.776 ± 0.18
GGAGUGGAUUCAAUACAACCUACUACCUCA	1.02 ± 0.071
GGAGACGAUACGUAUACAACCUACUACCUCA	1.4 ± 0.13
GAUCUGGAUACUAUACAACCUACUACCUCA	1.91 ± 0.097
GGAGAAGAUACUAUACAACCUACUACCUCA	2.04 ± 0.11
GGAGAGCAUACUAUACAACGUACUACCUCA	0.557 ± 0.036
GCUCUGGAUACUAUACAACCUCUACCUCA	0.00616 ± 0.003
CCUCUGGAAACUAUUCAACCUACUACCUCA	2.02 ± 0.13
GGUCUGGAUAUUAUACAACCUACUACCUCA	1.98 ± 0.12
GGUAUGGAUACUAUACAACCUACUACCUCA	1.88 ± 0.11
GGAGACCUAACUAUACUACCUUCUACCUCA	0.00903 ± 0.0034
GCUCUCGAUACUAUACAACCUACUACCUGA	1.07 ± 0.11
GGAGACCUAUGUAUACAUCCUAGUACCUCA	0.00528 ± 0.0014
CCUCUGCAUUCUAUACAACCUACUACCUCA	2.13 ± 0.13
CCUCUGCAUACUAUACAACCUACUACCUCA	2.01 ± 0.12
GGUCUGGAUACUAUUCAACCUACUACCACA	0.506 ± 0.045

Sequence	pre-steady-state target cleavage rate
GGUCAGGAAACUAUACAACCUACUACCUCA	1.77 ± 0.12
GGUCUGGAUACUAUAGAACCUACUACCACA	0.0228 ± 0.0058
GGUCUGGAAACUAUACAACCUAGUACCUCA	0.484 ± 0.077
GGAGUGGAUACUAUAGAACCUACUACCUCA	1.34 ± 0.076
GGUCUGGAAACUAUACAACCAACUACCUCA	0.138 ± 0.015
GCUCUGGAUACUAUUCAACCUACUACCACA	1.9 ± 0.16
GCUCUAGGAUACUAUACAACCUACUACCUCA	1.85 ± 0.095
GCUCUGGAUAUUAUACAACCUACUACCUCA	2.06 ± 0.11
GGACUGGAUACUAUACAACCUACCUACCUCA	1.06 ± 0.094
CCUCUGCUUACUAUACAACCUACUACCUCA	2.19 ± 0.15
GCUCUGGAUACUAUACAACCUACUAUCCUCA	1.51 ± 0.11
GCUCUGGAUACUAUACAACCUCCUACCUCA	1.2 ± 0.052
GGAGUGAGAUACUAUACAACCUACUACCUCA	1.77 ± 0.094
GGAGACCUAUGAUAUCAACCUACUACCUACA	< 0.0001
CCUCUGGCAUACUAUACAACCUACUACCUCA	2.31 ± 0.12
GGACUGGAUACAUAACAACCUACUACCUCA	0.634 ± 0.11
CCUCUGCAUACUUUACAACCUACUACCUCA	2.13 ± 0.15
CCUGUGGAUACUAUACAACCUACUACCUCA	1.86 ± 0.11
GGAGACCUUACUAUACAUGGUACUACCUCA	0.00452 ± 0.0025
GGUCUCGAUACUAUUCAACCUACUACCUCA	1.86 ± 0.12
GGAGACCUAACUAUACAACCUUCUACCACA	0.194 ± 0.026
ACUCUGGAUACUAUACAACCUACUACCUCA	2.19 ± 0.13
GGUCAGCAUACUAUACAACCUACUACCUCA	1.81 ± 0.096
GCUCUGGUUACAAUACAACCUACUACCUCA	1.98 ± 0.12
